High-throughput results: PubChem BioAssay, several laboratories
AHR activator = human AHR activation; AID 2796; actives 2.5% (n = 320,000); AHR-responsive luciferase reporter cells, luminescence; P35869; activation, % at 5 µM; in the data active = activation above about 47%;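 also: 0% = vehicle wells and 100% = reference agonist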
SENP7 block = blocks the human protease SENP7; Q9BQF6; recombinant SENP7, Z-RLRGG-aminoluciferin luminescence, 40 min; inhibition, % at 5 µM; actives 1.5% (n = 330,000); AID 434973;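 active = inhibition above about 50% at the single test dose, limit read from the data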;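 also: plate controls were DMSO with enzyme for no effect and no enzyme buffer wells for full effect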
SENP8 block-1 = SENP8 (human) protease inhibition. Q96LD8. recombinant SENP8, Nedd8 substrate fluorescence. inhibition, % at 20 µM. actives 0.64% (n = 360,000). AID 602440; in the data active = inhibition mostly above about 40%, no sharp cut-off; inactive = mostly below about 27%
Target sequence (Q96LD8 whole entry, looked up): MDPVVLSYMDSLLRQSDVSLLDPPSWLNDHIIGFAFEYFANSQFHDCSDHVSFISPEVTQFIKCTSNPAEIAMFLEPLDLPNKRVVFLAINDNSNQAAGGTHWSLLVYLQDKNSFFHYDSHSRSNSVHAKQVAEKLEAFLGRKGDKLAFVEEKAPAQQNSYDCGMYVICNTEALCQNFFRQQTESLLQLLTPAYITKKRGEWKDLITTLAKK
EBI2 block = antagonists of human EBI2 receptor; P32249; EBI2 beta-arrestin recruitment, luminescence, 7a,25-OHC stimulated; inhibition, % at 5 µM; actives 0.81% (n = 360,000); AID 651636; in the data active = inhibition above about 38%;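 also: enzyme fragment complementation signal reports receptor beta-arrestin coupling in cells; 0% = agonist plus DMSO wells and 100% = wells without agonist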
Target sequence (P32249 whole entry, looked up, the tested form may be a part): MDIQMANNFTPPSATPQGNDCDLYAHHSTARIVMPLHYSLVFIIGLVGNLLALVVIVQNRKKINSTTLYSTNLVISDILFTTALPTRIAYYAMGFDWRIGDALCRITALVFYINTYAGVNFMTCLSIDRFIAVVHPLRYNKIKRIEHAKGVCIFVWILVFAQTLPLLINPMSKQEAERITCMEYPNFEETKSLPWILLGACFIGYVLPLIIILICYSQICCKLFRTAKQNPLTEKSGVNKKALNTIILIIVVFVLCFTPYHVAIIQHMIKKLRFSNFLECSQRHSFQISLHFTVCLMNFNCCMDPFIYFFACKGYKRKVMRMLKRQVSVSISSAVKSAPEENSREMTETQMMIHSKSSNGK
SENP6 block = SENP6 protease inhibition. Q9GZR1. Recombinant SENP6 catalytic domain, aminoluciferin luminescence. inhibition, % at 10 µM. actives 1.8% (n = 330,000);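 active = inhibition above about 50% at the single tested dose, limit read from the data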;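 also: plate controls were DMSO wells with enzyme for no effect and DMSO wells lacking enzyme for full effect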
SENP8 block-2 = SENP8 protease inhibition; Q96LD8; inhibition, % at 10 µM; purified SENP8, Z-RLRGG-aminoluciferin cleavage, luminescence; actives 1.2% (n = 330,000); in the data active = inhibition above about 50%
SENP8 confirm = confirmation of human SENP8 protease inhibitors; Recombinant SENP8, Z-RLRGG-aminoluciferin luminescence, 60 min; actives 40% (n = 6,200); inhibition, % at 12.5 µM; shares compounds with SENP7 block;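 active = mean inhibition across replicates above about 50%, limit read from the data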
SENP6 confirm = confirmation of human SENP6 protease inhibitors | recombinant SENP6, Z-RLRGG-aminoluciferin luminescence | actives 58% (n = 6,200) | shares compounds with SENP7 block | inhibition, % at 12.5 µM
SENP7 conf = human SENP7 inhibition, confirmed. actives 69% (n = 6,200). inhibition, % at 12.5 µM. AID 488917. shares compounds with SENP7 block. recombinant SENP7, Z-RLRGG-aminoluciferin luminescence, 40 min
Casp3 SENP sel = inhibits human caspase-3 in SENP selectivity test; shares compounds with SENP7 block; purified caspase-3, Z-DEVD-aminoluciferin luminescence, 60 min; inhibition, % at 12.5 µM; actives 60% (n = 6,200); AID 488918;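 active = mean inhibition above about 50%, limit read from the data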;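 also: plate controls were enzyme with DMSO for no effect and wells without caspase-3 for full effect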
Luc interf = luminescence interference (SENP counter-screen); Pre-incubated SENP8/Z-RLRGG-aminoluciferin, luciferase luminescence interference; inhibition, % at 12.5 µM; actives 39% (n = 6,200); AID 488919; shares compounds with SENP7 block;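 active = mean inhibition above about 50% when retested at one dose, limit read from the data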;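 also: plate controls were DMSO wells with completed reaction for no effect and substrate without enzyme for full effect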
Starred values were filed as active, the others as inactive; . = no result given. Only some compounds are listed: those with a hit (about 5% of all), similar ones and a draw of the others.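 The calls were made as follows, unless noted: active = mean inhibition above about 50% in the one-dose retest (limit read from the data); inactive = the rest.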

SMILES	AHR activator	SENP7 block	SENP8 block-1	EBI2 block	SENP6 block	SENP8 block-2	SENP8 confirm	SENP6 confirm	SENP7 conf	Casp3 SENP sel	Luc interf
Cc1cc(=O)[nH]c(NN=C2CCC(C(C)(C)C)CC2)n1 (configuration not stated)	29	-6	17	0	-2	-11	.	.	.	.	.
CC(=O)c1cc(Cl)ccc1OCc1cccc(S(=O)(=O)N2CCOCC2)c1	10	6	10	-1	-7	-4	.	.	.	.	.
NC(CC(=O)OC1CCCCC1)C(=O)OC1CCCCC1 (configuration not stated)	0	5	12	-8	77*	2	-5	-8	-8	-4	-4
CCOC(=O)CNc1ccc2c(c1)OCO2	15	-1	1	-6	59*	4	13	12	8	2	-3
N/C(=N\OC(=O)c1ccc2c(c1)OCO2)c1cccc(Br)c1	8	98*	-1	-1	95*	96*	97*	98*	102*	97*	51*
CN(C(=O)COC(=O)COc1ccc(Cl)cc1)C1CCCCC1	1	-3	3	3	-5	-15	.	.	.	.	.
S=c1[nH]nc(-c2ccccn2)n1/N=C/c1cccc2ccccc12	7	12	15	1	-3	5	.	.	.	.	.
COc1ccc(NC(=O)c2ccccc2F)cc1Cl	2	79*	18	4	81*	76*	83*	84*	92*	88*	21
COc1ccc(C(=O)/C=C/Nc2cc(C)ccn2)cc1	-2	95*	-319	14	95*	95*	12	99*	103*	96*	47
CCOC(=O)c1ccc(S(=O)(=O)N2CCN(C(=O)c3cccc(S(=O)(=O)N4CC(C)OC(C)C4)c3)CC2)cc1 (configuration not stated)	.	.	7	-5	.	.	.	.	.	.	.
Cc1csc(NC(=O)c2cc3c(s2)CCCC3)n1	16	93*	-106	-3	95*	89*	95*	96*	101*	88*	86*
O=[N+]([O-])c1ccccc1/C=C/c1ccc2ccccc2n1	75*	82*	11	4	88*	85*	94*	93*	100*	79*	47
C/C(=N\NC(=O)c1cc(Br)ccc1O)c1cccs1	21	19	-231	4	63*	34	27	39	30	40	4
CC(C)C(C)(C#N)NC(=O)CSc1nc(C2CCCCC2)n(-c2ccccc2)n1 (configuration not stated)	-1	0	9	6	5	-1	.	.	.	.	.
O=C(NC1CCCCCC1)c1cc2ccccc2oc1=O	-2	56*	-136	5	73*	40	50*	60*	68*	63*	19
CN1CCN(c2ccc(S(=O)(=O)N3CCCCC3)cc2NC(=O)c2ccc(F)cc2F)CC1	-3	-1	11	-9	16	4	.	.	.	.	.
NC(=S)NN=Cc1cc(-c2cccc(N)c2)ccn1	.	.	1	-38	.	.	.	.	.	.	.
Cc1noc(NS(=O)(=O)c2ccc(NC(=O)Nc3ccc(Cl)c(Cl)c3)cc2)c1C	8	16	21	-9	86*	82*	89*	89*	95*	51*	85*
CN(C)c1ccc(/C=N/NC(=O)c2ccnn2C)cc1	41	98*	-252	-3	95*	91*	90*	90*	98*	95*	88*
CC1C(=O)N(Cc2cn(CC3CCCCC3)nn2)CCS(=O)(=O)N1Cc1ccc(-c2cccc(CO)c2)cc1 (configuration not stated)	.	.	14	-1	.	.	.	.	.	.	.
O=C1C=C(Nc2ccccc2)c2ccccc2C1=O	.	46	-392	-18	81*	73*	-8	87*	72*	21	-6
Cc1cc(O)c(/C=N/OCc2ccc(Cl)cc2Cl)c(=O)o1	1	3	2	-6	-2	4	.	.	.	.	.
O=C(Nc1ccc(Cl)cc1)Nc1cccc2nsnc12	31	94*	-84	-2	92*	91*	-13	91*	88*	82*	47
C/C(=N/NS(=O)(=O)c1ccc(Cl)cc1)c1ccncc1	2	-9	10	4	4	1	.	.	.	.	.
CCN(c1ccccc1)S(=O)(=O)c1cccc(C(=O)Nc2ccc(C)cn2)c1	3	-11	17	7	-7	-5	.	.	.	.	.
SMILES	AHR activator	SENP7 block	SENP8 block-1	EBI2 block	SENP6 block	SENP8 block-2	SENP8 confirm	SENP6 confirm	SENP7 conf	Casp3 SENP sel	Luc interf
O=C(O)c1ccc(Nc2ccc([N+](=O)[O-])c3nonc23)cc1	.	68*	32	10	85*	81*	89*	85*	97*	72*	82*
Cc1ccc(NC(=O)c2cccs2)cc1NC(=O)c1ccc(F)cc1	39	2	6	-20	-6	2	.	.	.	.	.
COc1ccccc1NC(=O)c1ccc(NC(=O)COC(=O)C2CCCCC2)cc1	8	-1	9	-6	5	-8	.	.	.	.	.
CCOCC(=O)Nc1cc(C(=O)Nc2cc(C)cc(C)c2)ccc1Cl	-1	93*	.	.	-32	79*	83*	54*	90*	89*	47
CS(=O)(=O)c1ccc2nc(NC(=O)c3cc([N+](=O)[O-])cc([N+](=O)[O-])c3)sc2c1	8	3	8	-13	17	26	.	.	.	.	.
O=C(NN=C1C2CC3CC(C2)CC1C3)c1ccncc1	13	2	20	1	-1	5	.	.	.	.	.
CC(C)(C)c1ccc(C(=O)Nc2ccc(F)cc2)s1	1	73*	4	4	84*	80*	58*	73*	95*	65*	35
Cc1ccc(-n2c(C)cc(C3=NNC(=NC4CC4)SC3)c2C)cc1C	51*	0	1	-36	42	56*	82*	84*	93*	74*	53*
CC(NC(=O)COC(=O)c1cc([N+](=O)[O-])ccc1N1CCOCC1)c1ccccc1 (configuration not stated)	0	-10	14	0	-10	-1	.	.	.	.	.
Cc1csc(CNC(=O)c2ccc(OC3CCN(CCc4ccccc4)CC3)cc2)n1	2	-4	3	1	-15	1	.	.	.	.	.
CCN(CC)C(=O)c1sc(NC(=O)c2cccc([N+](=O)[O-])c2)c(C#N)c1C	-1	3	15	-8	-9	-9	.	.	.	.	.
